Screening results deposited in PubChem BioAssay by National Center for Advancing Translational Sciences (NCATS).
ELG1 DNA repair – qHTS screen for small molecules that inhibit ELG1-dependent DNA repair in human embryonic kidney (HEK293T) cells expressing luciferase-tagged ELG1; HEK293T ELG1-luciferase reporter, luminescence, 16 h; DNA damage induced by 5-fluorouridine; Potency, µM (series often up to 46.1 µM), most hits filed as inhibitors; actives 2.3% (n = 330,000); AID 504467, 2011; also: nearly all actives have a fitted effect of over 55% in size
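HEK293T cells expressing luciferase-tagged ELG1 (2,000/well) received 5-Fluorouridine plus compound or DMSO for 16 hr at 37 °C. Luciferase was read by ONE-Glo luminescence after 30 min at room temperature.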
Rab9 promoter act – qHTS Assay for Rab9 Promoter Activators; Huh7 Rab9 promoter-luciferase reporter, luminescence, 24 h; Potency, µM (series often up to 9.22 µM), hits mostly activators; actives 2.8% (n = 320,000); AID 485297, 2010; also: nearly all actives have a fitted effect of over 60% in size
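Quantitative HTS format; Huh7 Rab9-luciferase reporter cells (1500/well) receive compound 2 h post-plating, incubate 24 h at 37 °C, then get luciferase reagent for 10 min before luminescence reading.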
SMN2 splice enh – qHTS Assay for Enhancers of SMN2 Splice Variant Expression | HEK293 SMN2-luciferase splicing reporter, luminescence, 30-36 h | Potency, µM (titrated, usually from 46.1 µM), actives largely listed as activators | actives 2.8% (n = 210,000) | AID 1458, 2008; also: nearly all actives have a fitted effect of over 55% in size
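HEK293 cells carry an SMN2 minigene-luciferase reporter in which exon 7 inclusion puts luciferase in frame. Cells were seeded at 2000 cells/well, attached for 10-12 hours, then exposed to compounds for 30-36 hours at 37C before ONE-Glo luminescence.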
ELG1 genotox – qHTS screen for small molecules that induce genotoxicity in human embryonic kidney (HEK293T) cells expressing luciferase-tagged ELG1; HEK293T ELG1-luciferase reporter, luminescence, 16 h; Potency, µM (top dose mostly 46 µM), usual class: activators; actives 1.3% (n = 330,000); AID 504466, 2011; also: nearly all actives have a fitted effect of over 60% in size
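Luminescence read-out: rising ELG1-luciferase signal, reflecting elevated ELG1 protein under genetic stress, flags genotoxic compounds. Cells were treated for 16 hr at 37 °C before ONE-Glo detection.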
FLuc counter – qHTS profiling assay for firefly luciferase inhibitor/activator using purifed enzyme and Km concentrations of substrates (counterscreen for miR-21 project) | Luciferin 4-monooxygenase (Photinus pyralis), P08659 | purified FLuc, Km substrates, luminescence inhibition | Potency, µM (top dose mostly 57.5 µM), actives largely listed as inhibitors | actives 6.9% (n = 360,000) | AID 588342, 2011; also: nearly all actives have a fitted effect of over 55% in size
Target sequence (P08659 whole entry, looked up): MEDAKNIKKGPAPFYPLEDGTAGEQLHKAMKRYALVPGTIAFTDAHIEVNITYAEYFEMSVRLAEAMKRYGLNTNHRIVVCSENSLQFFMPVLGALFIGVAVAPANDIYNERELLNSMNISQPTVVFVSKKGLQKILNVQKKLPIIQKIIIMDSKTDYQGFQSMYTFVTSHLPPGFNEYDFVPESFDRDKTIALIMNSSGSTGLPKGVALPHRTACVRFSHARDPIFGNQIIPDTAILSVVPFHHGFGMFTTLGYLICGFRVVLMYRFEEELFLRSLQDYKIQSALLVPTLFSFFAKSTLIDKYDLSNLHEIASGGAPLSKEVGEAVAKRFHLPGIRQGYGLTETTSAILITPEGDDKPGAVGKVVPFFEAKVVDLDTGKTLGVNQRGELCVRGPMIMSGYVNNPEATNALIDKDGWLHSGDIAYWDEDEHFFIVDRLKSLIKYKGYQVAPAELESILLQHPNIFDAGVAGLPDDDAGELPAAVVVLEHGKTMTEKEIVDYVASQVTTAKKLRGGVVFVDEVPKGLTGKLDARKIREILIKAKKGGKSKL
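Purified P. pyralis luciferase (10nM final) with 10uM D-luciferin and 10uM ATP (Km levels) in 50mM Tris acetate pH 7.5, 10mM Mg acetate, 0.01% Tween-20, 0.05% BSA; qHTS 6-point titration, ~60 µM downward; luminescence read.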
NPC1 prom act – qHTS Assay for NPC1 Promoter Activators. Potency, µM (highest dose often 9.22 µM), usual class: activators. actives 2.4% (n = 320,000). Huh7 NPC1 promoter luciferase reporter, 24 h; also: nearly all actives have a fitted effect of over 60% in size
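Stably transfected Huh7 (NPC1 promoter→luciferase), 1500 cells/well in Opti-MEM + 10% FBS, 2 h settle, then compound 24 h at 37 °C. Luminescence after 10 min with Amplite reagent.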
Large screens that a line does not name were inactive; ! = not confirmed by another sample. Only some compounds are listed: those with a hit (about 9.3% of all), similar ones and a draw of the others. Calls follow the shape of the dose curve; as a rule, active = well fitted curve in the direction sought with a large enough effect; inconclusive = small, poorly fitted or top-dose-only effect, or another doubt; inactive = no such curve, though single readings can be large; an effect the other way counts as inactive or inconclusive.

CC(C)Nc1cc(N2CCN(C3CCCCC3)CC2)c2noc3c2c1C(=O)c1ccccc1-3	none (no result: ELG1 DNA repair, Rab9 promoter act, ELG1 genotox, NPC1 prom act)
O=C(O)c1cccc(COc2ccc(CO)cc2Cl)c1	ELG1 DNA repair inconclusive, Rab9 promoter act 1.3µM, SMN2 splice enh 0.04µM, ELG1 genotox inconclusive, FLuc counter 0.021µM, NPC1 prom act 1.3µM
CCOC(=O)c1c(NC(=O)C2C3C=CC(C3)C2C(=O)O)sc2c1CC(C)(C)OC2 (configuration not stated)	none
CC1CN(C(=O)c2ccccc2OCc2ccc(Cl)cc2Cl)CC(C)O1 (configuration not stated)	none (no result: SMN2 splice enh)
COc1ccc(Nc2nc(-c3ccccc3)nc3ccccc23)cc1	ELG1 DNA repair 21µM, FLuc counter inconclusive (no result: SMN2 splice enh)
CC(=O)Cn1cnc2c(sc3nc(C)cc(C)c32)c1=O	ELG1 DNA repair inconclusive, ELG1 genotox inconclusive, FLuc counter 15µM (no result: SMN2 splice enh)
COc1cc2nc(Nc3ccc(C)c(Cl)c3)nc(N)c2cc1OC	ELG1 DNA repair inconclusive, FLuc counter 21.3µM (no result: SMN2 splice enh)
Cc1ccc(Nc2nc(N)c3ccccc3n2)cc1Cl	ELG1 DNA repair inconclusive, Rab9 promoter act 0.631µM, ELG1 genotox inconclusive, FLuc counter 0.953µM, NPC1 prom act 0.562µM (no result: SMN2 splice enh)
Clc1ccc(OCc2nnc(-c3ccccc3Br)o2)cc1	ELG1 DNA repair inconclusive, FLuc counter inconclusive
Cc1ccc(-c2cc(C(=O)N3CCN(c4ccc(O)cc4)CC3)c3ccccc3n2)cc1	ELG1 DNA repair inconclusive (no result: Rab9 promoter act, SMN2 splice enh, FLuc counter, NPC1 prom act)
Cc1nc2nc(-c3ccccc3)[nH]n2c(=O)c1C	ELG1 DNA repair inconclusive, Rab9 promoter act inconclusive, SMN2 splice enh inconclusive, ELG1 genotox inconclusive, FLuc counter inconclusive
O=C(CSc1ccc([N+](=O)[O-])cn1)Nc1ccc2c(c1)OCCO2	FLuc counter inconclusive
CCCC(=O)N/C(N)=N/c1nc2ccccc2o1	ELG1 DNA repair inconclusive, Rab9 promoter act 0.708µM, ELG1 genotox inconclusive, FLuc counter 6.75µM, NPC1 prom act 0.891µM (no result: SMN2 splice enh)
CCOC(=O)c1ccc(NC(=O)c2nsc3ccccc23)cc1	SMN2 splice enh 5.6µM, FLuc counter 2.4µM (no result: ELG1 DNA repair, Rab9 promoter act, ELG1 genotox, NPC1 prom act)
COCc1nn2c(N)c(C#N)cnc2c1-c1ccccc1	FLuc counter 13µM
c1nc(N2CCC3(CC2)OCCO3)c2c3c(sc2n1)CCCC3	none
Cc1cccc(N2N=C(C(=O)Nc3ccc(Cl)c(S(=O)(=O)N4CCOCC4)c3)CCC2=O)c1	ELG1 DNA repair inconclusive (no result: SMN2 splice enh)
COc1ccc(S(=O)(=O)NCc2ccccn2)cc1NC(=O)c1ccccc1C	none (no result: SMN2 splice enh)
COc1ccc(-c2cc(C(=O)N3CCN(c4ccccn4)CC3)c3ccccc3n2)cc1	ELG1 DNA repair inconclusive, Rab9 promoter act 2.82µM, FLuc counter 0.675µM, NPC1 prom act inconclusive (no result: SMN2 splice enh)
COc1ccc(C2c3ccc(O)cc3Oc3ncn4nc(-c5cccnc5)nc4c32)cc1OC (configuration not stated)	ELG1 DNA repair 10.3µM (no result: SMN2 splice enh)
CCc1ccccc1NC(=O)CN(C)C(=O)CSc1nnc(Nc2ccc(C)cc2)s1	ELG1 DNA repair inconclusive, FLuc counter 9.5µM
CC(C)(C)NC(=O)CSc1nc2ccc(NC(=O)CSc3nnnn3Cc3ccccc3)cc2s1	ELG1 DNA repair 2.9µM, FLuc counter inconclusive
COc1ccc(NC(=O)c2oc3ccc4c(c3c2C)C(=O)CC(C)(C)O4)cc1OC	FLuc counter 0.43µM (no result: ELG1 DNA repair, Rab9 promoter act, SMN2 splice enh, ELG1 genotox, NPC1 prom act)
COc1cccc(NC(=O)c2c(C)nn(-c3ccccc3)c2Cl)c1	ELG1 DNA repair inconclusive, Rab9 promoter act inconclusive, FLuc counter 16.9µM (no result: SMN2 splice enh)
N#Cc1ccccc1NC(=O)CN(Cc1ccccc1)Cc1ccccc1	none (no result: SMN2 splice enh)
COCCN=C1Sc2nc3cc(C)c(C)cc3cc2CN1Cc1cccs1	ELG1 DNA repair inconclusive (no result: SMN2 splice enh)
O=C(CCC1N=C2c3ccccc3N=C(SCC(=O)Nc3cccc(Cl)c3)N2C1=O)NCc1ccco1 (configuration not stated)	none (no result: ELG1 DNA repair, Rab9 promoter act, ELG1 genotox, NPC1 prom act)
COc1ccc(-c2cc(C(=O)N3CCN(c4ncccn4)CC3)c3ccccc3n2)cc1	ELG1 DNA repair 15.8µM, Rab9 promoter act inconclusive, FLuc counter 0.675µM, NPC1 prom act inconclusive (no result: SMN2 splice enh)
O=C(Nc1ccccc1C(=O)NC1CCCCC1)c1ccccc1	ELG1 DNA repair inconclusive, ELG1 genotox inconclusive (no result: SMN2 splice enh)
CCOC(=O)C1CCN(C(=O)c2ccc(-n3ccc4ccccc43)s2)CC1	none (no result: ELG1 DNA repair, Rab9 promoter act, SMN2 splice enh, ELG1 genotox, NPC1 prom act)
NS(=O)(=O)c1ccc(NC(=O)CSc2nnc(NC3CC3)s2)cc1	ELG1 DNA repair inconclusive (no result: SMN2 splice enh)
Cc1cccc(C)c1NC(=O)Nc1ccc2c(c1)OCO2	none
COc1ccc(C(=O)Nc2nc3c(s2)Cc2cc(OC)ccc2-3)cc1	ELG1 DNA repair inconclusive, FLuc counter inconclusive
CCOCCCn1c(C)nc2c(c1=O)c1nc3ccccc3nc1n2-c1ccc2c(c1)OCCO2	ELG1 DNA repair inconclusive (no result: SMN2 splice enh)
Cc1cccc(CN2C(=O)c3ccccc3Sc3ccc(C(=O)NCc4cccs4)cc32)c1	none (no result: ELG1 DNA repair, Rab9 promoter act, SMN2 splice enh, ELG1 genotox, NPC1 prom act)
CCC(=O)c1ccc(N2CCC(C)CC2)c(F)c1	ELG1 DNA repair inconclusive, FLuc counter 21µM (no result: SMN2 splice enh)
Cc1ccc(/C=C/C(=O)NCc2cccs2)c(C)c1	ELG1 DNA repair inconclusive, Rab9 promoter act 2.8µM, ELG1 genotox inconclusive, FLuc counter 6.7µM, NPC1 prom act inconclusive (no result: SMN2 splice enh)
O=C(Nc1nnc(S(=O)(=O)Nc2ccccc2)s1)c1ccccc1Cl	FLuc counter 9.5µM! (no result: SMN2 splice enh)
COC(=O)COc1ccc2c(-c3ccc(OC)cc3)cc(=O)oc2c1	FLuc counter inconclusive
COc1cc2c(C#Cc3cccnc3)c(-c3ccsc3)oc(=O)c2cc1OC	ELG1 DNA repair inconclusive (no result: Rab9 promoter act, SMN2 splice enh, FLuc counter, NPC1 prom act)
CC(=O)c1c(CC(=O)O)[nH]n(-c2nc3ccccc3s2)c1=O	ELG1 DNA repair inconclusive, Rab9 promoter act inconclusive, FLuc counter 12µM
N#Cc1ccc(NC(=O)COC(=O)C2Cc3ccccc3CN2C(=O)c2ccccc2)cc1 (configuration not stated)	ELG1 DNA repair 10.3µM
CC(C)(C)S(=O)(=O)c1cnc(-c2ccc(Cl)cc2)nc1N	ELG1 DNA repair inconclusive, Rab9 promoter act 2.24µM, FLuc counter inconclusive, NPC1 prom act 2.51µM (no result: SMN2 splice enh)
